# Assay results reported in ChEMBL document CHEMBL1961873, “Compounds: GSK PKIS; Assays: Nanosyn kinase panel” (2012).
# Assays:
# [1] = molecular target: Ribosomal protein S6 kinase alpha-6 (Homo sapiens) (UniProt Q9UK32); conditions: at 1 µM;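 note: each value is a mean inhibition of RSK4 from a GSK PKIS panel screen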
# [2] = molecular target: T1, Serine/threonine-protein kinase Sgk1 (Homo sapiens) (UniProt O00141); conditions: at 0.1 µM
# T1 sequence (whole entry): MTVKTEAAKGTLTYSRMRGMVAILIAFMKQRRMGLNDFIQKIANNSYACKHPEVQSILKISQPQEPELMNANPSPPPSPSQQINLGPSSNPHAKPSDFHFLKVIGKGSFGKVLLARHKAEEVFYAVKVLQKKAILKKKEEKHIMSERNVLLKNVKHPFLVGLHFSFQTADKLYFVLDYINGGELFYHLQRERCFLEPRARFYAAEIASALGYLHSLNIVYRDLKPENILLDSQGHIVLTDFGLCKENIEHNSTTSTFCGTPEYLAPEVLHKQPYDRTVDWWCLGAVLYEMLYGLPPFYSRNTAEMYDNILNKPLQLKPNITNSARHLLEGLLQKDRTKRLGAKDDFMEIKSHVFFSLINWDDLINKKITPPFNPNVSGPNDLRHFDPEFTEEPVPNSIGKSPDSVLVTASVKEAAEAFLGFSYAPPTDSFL
# [3] = molecular target: T1, Serine/threonine-protein kinase Sgk1 (Homo sapiens); conditions: at 1 µM
# [4] = molecular target: T2, Serine/threonine-protein kinase Sgk2 (Homo sapiens) (UniProt Q9HBY8); conditions: at 0.1 µM
# T2 sequence (whole entry): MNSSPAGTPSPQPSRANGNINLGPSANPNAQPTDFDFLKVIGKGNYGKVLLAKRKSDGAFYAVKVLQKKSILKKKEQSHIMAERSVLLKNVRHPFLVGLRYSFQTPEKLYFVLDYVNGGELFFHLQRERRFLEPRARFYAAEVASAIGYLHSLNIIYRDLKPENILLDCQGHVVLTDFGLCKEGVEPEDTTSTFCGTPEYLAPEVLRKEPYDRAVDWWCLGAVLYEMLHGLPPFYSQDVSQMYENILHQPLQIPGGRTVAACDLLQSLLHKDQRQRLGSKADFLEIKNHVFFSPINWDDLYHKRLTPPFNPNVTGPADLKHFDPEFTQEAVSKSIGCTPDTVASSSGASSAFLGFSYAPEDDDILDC
# [5] = molecular target: T2, Serine/threonine-protein kinase Sgk2 (Homo sapiens); conditions: at 1 µM
# [6] = molecular target: T3, Serine/threonine-protein kinase Sgk3 (Homo sapiens) (UniProt Q96BR1); conditions: at 0.1 µM
# T3 sequence (whole entry): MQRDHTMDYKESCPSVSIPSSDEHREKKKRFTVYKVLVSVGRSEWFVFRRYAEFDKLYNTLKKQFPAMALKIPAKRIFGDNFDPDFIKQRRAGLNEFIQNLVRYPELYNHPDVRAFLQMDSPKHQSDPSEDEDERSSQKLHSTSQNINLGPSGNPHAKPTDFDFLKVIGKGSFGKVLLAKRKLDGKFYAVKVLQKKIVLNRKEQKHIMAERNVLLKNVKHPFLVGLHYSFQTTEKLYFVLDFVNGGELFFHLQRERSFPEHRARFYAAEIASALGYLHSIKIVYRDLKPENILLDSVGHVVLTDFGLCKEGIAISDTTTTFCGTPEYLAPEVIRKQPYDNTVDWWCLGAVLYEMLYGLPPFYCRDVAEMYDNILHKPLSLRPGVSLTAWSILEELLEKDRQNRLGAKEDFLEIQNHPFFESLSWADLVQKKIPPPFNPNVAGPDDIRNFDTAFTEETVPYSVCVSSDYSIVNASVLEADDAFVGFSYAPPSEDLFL
# [7] = molecular target: T3, Serine/threonine-protein kinase Sgk3 (Homo sapiens); conditions: at 1 µM
# [8] = molecular target: 5'-AMP-activated protein kinase catalytic subunit alpha-1 (Homo sapiens) (UniProt Q13131); conditions: at 0.1 µM
# 5'-AMP-activated protein kinase catalytic subunit alpha-1 (Homo sapiens), sequence (Q13131 whole entry, looked up): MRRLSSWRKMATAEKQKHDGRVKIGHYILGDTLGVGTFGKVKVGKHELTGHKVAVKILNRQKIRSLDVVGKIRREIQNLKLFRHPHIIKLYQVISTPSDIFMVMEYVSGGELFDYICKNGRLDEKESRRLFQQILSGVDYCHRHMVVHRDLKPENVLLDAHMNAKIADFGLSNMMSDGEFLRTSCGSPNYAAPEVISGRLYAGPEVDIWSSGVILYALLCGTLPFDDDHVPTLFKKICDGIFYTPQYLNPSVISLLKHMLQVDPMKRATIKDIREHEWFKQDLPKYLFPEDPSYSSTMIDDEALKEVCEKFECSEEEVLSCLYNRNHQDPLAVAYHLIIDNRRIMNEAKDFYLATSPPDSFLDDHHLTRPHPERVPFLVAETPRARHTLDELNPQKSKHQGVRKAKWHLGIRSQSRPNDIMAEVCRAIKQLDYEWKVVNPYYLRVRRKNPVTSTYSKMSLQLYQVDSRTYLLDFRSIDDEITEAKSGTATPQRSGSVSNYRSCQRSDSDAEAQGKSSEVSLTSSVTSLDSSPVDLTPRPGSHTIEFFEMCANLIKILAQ
# [9] = molecular target: 5'-AMP-activated protein kinase catalytic subunit alpha-1 (Homo sapiens) (UniProt Q13131); conditions: at 1 µM
# [10] = molecular target: 5'-AMP-activated protein kinase catalytic subunit alpha-2 (Homo sapiens) (UniProt P54646); conditions: at 0.1 µM;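 note: mean inhibition measured on the AMPK complex of alpha2, beta1 and gamma1 subunits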
# 5'-AMP-activated protein kinase catalytic subunit alpha-2 (Homo sapiens), sequence (P54646 whole entry, looked up): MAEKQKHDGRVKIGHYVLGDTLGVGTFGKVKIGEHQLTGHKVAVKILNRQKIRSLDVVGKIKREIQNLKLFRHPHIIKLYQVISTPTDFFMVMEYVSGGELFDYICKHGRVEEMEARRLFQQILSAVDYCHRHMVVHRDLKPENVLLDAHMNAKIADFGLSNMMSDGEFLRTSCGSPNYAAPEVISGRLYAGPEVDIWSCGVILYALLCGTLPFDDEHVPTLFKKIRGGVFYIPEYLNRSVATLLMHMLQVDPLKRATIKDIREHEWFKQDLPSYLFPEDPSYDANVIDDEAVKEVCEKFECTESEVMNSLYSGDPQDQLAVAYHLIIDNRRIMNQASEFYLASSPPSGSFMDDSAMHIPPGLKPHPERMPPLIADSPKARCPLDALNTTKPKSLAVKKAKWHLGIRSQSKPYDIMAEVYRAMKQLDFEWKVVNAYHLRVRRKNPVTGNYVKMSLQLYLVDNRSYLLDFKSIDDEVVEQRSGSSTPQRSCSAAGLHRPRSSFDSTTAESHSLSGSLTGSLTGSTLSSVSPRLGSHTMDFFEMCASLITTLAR
# Ribosomal protein S6 kinase alpha-6 (Homo sapiens), sequence (Q9UK32 whole entry): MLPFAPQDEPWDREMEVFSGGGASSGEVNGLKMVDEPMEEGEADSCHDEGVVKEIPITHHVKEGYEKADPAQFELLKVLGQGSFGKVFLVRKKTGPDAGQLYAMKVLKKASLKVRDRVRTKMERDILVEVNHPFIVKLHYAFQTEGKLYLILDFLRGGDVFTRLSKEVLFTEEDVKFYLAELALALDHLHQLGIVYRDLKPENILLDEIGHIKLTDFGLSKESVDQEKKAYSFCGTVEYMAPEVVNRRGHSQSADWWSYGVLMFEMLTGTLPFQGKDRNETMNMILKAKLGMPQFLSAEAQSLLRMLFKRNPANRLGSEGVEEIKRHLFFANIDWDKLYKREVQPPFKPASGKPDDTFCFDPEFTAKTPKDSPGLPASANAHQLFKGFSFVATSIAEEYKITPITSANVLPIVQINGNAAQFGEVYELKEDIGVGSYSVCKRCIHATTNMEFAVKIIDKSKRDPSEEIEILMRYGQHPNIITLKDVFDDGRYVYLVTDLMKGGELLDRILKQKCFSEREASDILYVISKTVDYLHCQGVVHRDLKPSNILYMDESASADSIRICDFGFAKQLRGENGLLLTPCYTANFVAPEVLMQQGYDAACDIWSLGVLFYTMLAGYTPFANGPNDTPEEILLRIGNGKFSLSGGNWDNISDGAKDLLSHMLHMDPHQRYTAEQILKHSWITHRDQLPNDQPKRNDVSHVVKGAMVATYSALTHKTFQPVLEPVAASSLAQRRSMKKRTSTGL
SMILES,inhibition [1] [%],inhibition [2] [%],inhibition [3] [%],inhibition [4] [%],inhibition [5] [%],inhibition [6] [%],inhibition [7] [%],inhibition [8] [%],inhibition [9] [%],inhibition [10] [%]
Fc1ccc(-c2nn3ccccc3c2-c2ccncc2)cc1,2.09,0.19,3.23,3.79,3.17,3.25,5.79,1.13,-0.08,1.39
CS(=O)(=O)CCNCc1ccc(-c2ccc3ncnc(Nc4ccc(OCc5ccccc5)c(C(F)(F)F)c4)c3c2)o1,0.75,3.38,3.03,1.55,1.26,2.51,4.06,3.06,2.92,-6.64
CN1CCC(n2cnc(-c3ccc(F)cc3)c2-c2ccnc(Nc3ccccc3)n2)CC1,2.69,2.19,5.36,3.28,5.4,2.89,3.19,2.05,3.64,-0.33
COc1cc(/C=N/Nc2ncnc3[nH]ncc23)ccc1O,13.3,13,54.4,6.14,19.9,3.82,5.26,5.24,20.5,2.66
O=S(=O)(CCNCc1ccc(-c2ccc3ncnc(Nc4ccc(OCc5cccc(F)c5)c(Cl)c4)c3c2)o1)c1ccccc1,1.81,4.12,4.02,4.25,7.28,6.67,5.71,7.7,5.94,3.89
Nc1nc(-c2cccc(Cl)c2)c(-c2ccc3ncccc3n2)s1,2.73,4.41,5.86,2.07,3.59,4.35,6.98,3.09,5.53,3.05
O=C(O[C@H]1CN[C@H](C#Cc2cc3ncnc(Nc4ccc(Cc5ccccc5)cc4)c3s2)C1)N1CCOCC1,1.25,1.05,1.98,0.65,7.04,2.7,5.58,2.64,1.94,-0.29
CCN1CCC(CC(=O)Nc2n[nH]c3nnc(-c4cccc(F)c4F)cc23)CC1,1.38,0.53,0.29,-3.94,1.93,0.82,4.18,2.47,3.36,2.36
COC(=O)c1sc(-n2cnc3cc(OC)c(OC)cc32)cc1OCc1ccccc1C(F)(F)F,1.66,2.5,4.04,1.44,1.94,2.58,1.46,3.84,8.18,-0.41
CNC(=O)c1cccc(C#Cc2cncnc2Nc2ccc(OCc3cccc(F)c3)c(Cl)c2)c1,0.05,1.16,0.62,-0.28,0.71,0.18,1.41,0.65,2.17,-3.97
CCn1c(-c2nonc2N)nc2cnc(Oc3cccc(NC(=O)c4ccc(N(C)C)cc4)c3)cc21,15.2,9.87,49.7,16.3,61.9,43.8,83.5,1.59,2.17,2.3
COc1cc(N2CCN(C(C)C)CC2)ccc1Nc1nc(Nc2ccc(F)cc2C(N)=O)c2cc[nH]c2n1,54.8,-0.27,1.48,3.52,-3.53,0.95,0.42,6.33,33.5,6.34
CNC(=O)c1cc(-c2ccc(F)cc2)cc(-c2ccc(S(=O)(=O)N3CCCC3)cc2)c1N,1.28,2.26,1.89,2.87,0.33,2.62,3.57,1.77,2.03,6.28
Fc1ccc(-c2cc(-c3c[nH]nc3-c3ccccn3)ccn2)cc1,0.89,3.85,5.98,3.86,0.65,5.08,4.1,4.84,4.83,2.6
Clc1ccc(-c2nn3ncccc3c2-c2ccnc(Nc3ccccc3)n2)cc1,1.59,3.14,1.09,1.58,0.53,1.92,-1.01,0.45,0.54,1.86
COc1ccc(-c2cc(-c3c[nH]nc3-c3ccccn3)ccn2)cc1,1.8,2.87,7.39,5.02,5.93,4.82,6.74,4.71,6.63,0.83
NC(=O)c1sc(-n2cnc3ccc(C(F)(F)F)cc32)cc1OCc1ccccc1Br,2.19,3.07,4.04,-0.91,3.21,3.83,4.65,2.58,4.41,3.14

SMILES,inhibition [1] [%],inhibition [2] [%],inhibition [3] [%],inhibition [4] [%],inhibition [5] [%],inhibition [6] [%],inhibition [7] [%],inhibition [8] [%],inhibition [9] [%],inhibition [10] [%]
CCNC(=O)O[C@H]1CN[C@H](C#Cc2cc3ncnc(Nc4ccc(OCc5cccc(F)c5)c(Cl)c4)c3s2)C1,2.88,2.25,-0.58,8.05,5.53,4.38,-0.29,2.46,2.35,0.44
Cc1ccc2c(-c3ccnc(Nc4ccccc4)n3)c(-c3ccc(F)cc3)nn2n1,4.74,2.01,1.69,2.15,3.69,2.63,2.1,2.48,2.15,0.59
Cc1cccc(Nc2ncc(-c3ccccc3)o2)c1,2.13,1.63,2.62,3.96,2.16,0.65,1.3,3.82,4.04,4.67
CS(=O)(=O)CCNCc1coc(-c2ccc3ncnc(Nc4ccc(OCc5ccccc5)cc4)c3c2)c1,2.32,2.57,2.35,-0.69,1.93,-0.71,1.87,2.75,2.96,3.81
NS(=O)(=O)c1ccc(N/N=C2\C(=O)Nc3ccc4ncccc4c32)cc1,55.5,10.6,50,-0.23,21.3,1.63,10.2,54.8,82.7,28.9
COc1ccc(-c2nn3ncccc3c2-c2ccnc(Nc3ccc4c(c3)OCCO4)n2)cc1,2.56,1.1,1.98,-0.02,0.9,-1.8,0.46,1.06,1.64,0.54
CCn1c(-c2nonc2N)nc2c(C#CC(C)(C)O)nc(OC[C@H](N)c3ccccc3)cc21,7.07,1.86,3.49,5.31,13.4,31.1,57.7,17.7,65.7,4.97
CCc1nn2ncccc2c1-c1ccnc(NC2CC2)n1,1.93,2.68,3.56,0.28,-2.61,2.22,3.01,1.09,4.1,2.14
Nc1ncc(-c2cccc(S(N)(=O)=O)c2)c2scc(-c3ccc(F)c(Cl)c3)c12,3.24,2.77,2.35,-0.69,4.55,3.54,0.56,3.66,4.69,0.92
Cc1cccc2c1NC(=O)/C2=N\Nc1ccc(S(N)(=O)=O)cc1,2.27,0.42,3.23,2.93,3.69,0.3,-0.24,2.8,4.3,0.95
CCN(CC)S(=O)(=O)c1ccc(OC)c(Nc2ncc(-c3ccccc3)o2)c1,2.89,-0.03,3.29,0.96,1.93,4.69,0.56,1.56,3.48,-5.76
O=C(Nc1n[nH]c2cc(-c3ccc(F)cc3)ccc12)C1CC1,4.8,2.59,3.89,3.3,6.36,3.83,8.97,1.21,4.56,3.71
COc1cccc(-n2ncc3c(N/N=C/c4ccc(F)cc4)ncnc32)c1,1.84,4.27,5.6,2.15,0.76,4.84,3.63,3.38,5.57,-0.09
COc1ccc2[nH]c3c4[nH]c5ccc(OC)cc5c4c4c(c3c2c1)C(=O)NC4=O,88,21.8,63.8,16.6,59.4,9.76,40.2,37,78,17.9
NS(=O)(=O)c1ccc(Nc2ncc(-c3ccccc3)o2)cc1,4.32,2.77,13,2.15,10.4,1.86,2.86,4.14,11.5,1.03
CCn1cc(-c2ccnc3[nH]ccc23)c(-c2cccc(NC(=O)Nc3ccc(OCc4ccccc4)cc3)c2)n1,-1.2,0.59,-1.2,-1.32,-1.47,-0.3,-0.15,1.13,1.82,0.63
COc1cc(Nc2nccc(Nc3ccc4c(C)n[nH]c4c3)n2)cc(OC)c1OC,2.74,3.49,5.3,-0.28,-0.14,2.13,1.07,1.6,1.71,2.15
